Laboratory results: PubChem BioAssay (NCATS)
Values joined by “and” are separate entries in the source; they are usually repeats but may differ in a detail not shown here. Identical values can stand only once. Inconclusive results are not listed. The source holds several records for some structures; these can differ, active in one and inactive in another. Active and inactive are the calls of the source. Calls follow the shape of the dose curve; as a rule, active = well fitted curve in the direction sought with a large enough effect; inconclusive = small, poorly fitted or top-dose-only effect, or another doubt; inactive = no such curve, though single readings can be large; an effect the other way counts as inactive or inconclusive.

What was measured:
TAB165 = assay: qHTS profiling for inhibitors of Plasmodium falciparum proliferation (AID 504749); also: nearly all actives have a fitted effect of over 60% in size; settings: P. falciparum in erythrocytes, SYBR Green DNA, 72 h; series mostly up to 28.7 µM
How it was run: (§1)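 Parasite proliferation within erythrocytes, 72 h exposure. Endpoint: SYBR Green I fluorescence after overnight lysis at room temperature. Controls: 0.29 uM artemisinin, DMSO.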

CRL-7250 [1] = assay: Cytotoxic Profiling of Annotated Libraries Using Quantitative High-Throughput Screening (AID 1296008); settings: Five cell lines viability, CellTiter-Glo ATP luminescence, 48-72 h; max response: stronger effect = lower value; also: nearly all actives have a fitted effect of over 60% in size; as to max response: % is scaled to controls: 0 for no effect and ±100 for the full control effect
How it was run: (§2)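 Compounds were pin-transferred onto cells and incubated 48 or 72 hr at 37 degree Celsius, 95% humidity. CellTiter-Glo was added, plates sat 10 min at room temperature, then ATP-coupled luminescence was imaged as the viability read-out.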

HaCat [2] = assay: as above; settings: Five cell lines viability, CellTiter-Glo ATP luminescence, 48-72 h; max response: stronger effect = lower value
How it was run: as §2

KB-3-1 = assay: as above; settings: Five cell lines viability, CellTiter-Glo ATP luminescence, 48-72 h; max response: stronger effect = lower value
How it was run: as §2

NIH3T3 [3] = assay: as above; settings: Five cell lines viability, CellTiter-Glo ATP luminescence, 48-72 h; max response: stronger effect = lower value
How it was run: as §2

CRL-7250 [4] = assay: qHTS assay to identify novel small-molecules to repurpose for Merkel cell carcinoma treatment (AID 1296009); settings: MCC and control cell lines, CellTiter-Glo viability, 72 h; series mostly up to 44.8 µM; also: nearly all actives have a fitted effect of over 60% in size
How it was run: (§3)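 qHTS format: cells treated with library compounds in DMSO across 8 (NPC) or 11 (MIPE) concentrations. Readout after 72 hr at 37 degree celsius was CellTiter-Glo luminescence.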

HEK293T = assay: as above; settings: MCC and control cell lines, CellTiter-Glo viability, 72 h; at 44.8 µM (top of the series)
How it was run: as §3

MCC-13 = assay: as above; settings: MCC and control cell lines, CellTiter-Glo viability, 72 h; series mostly up to 46 µM
How it was run: as §3

MCC-26 = assay: as above; settings: MCC and control cell lines, CellTiter-Glo viability, 72 h; series mostly up to 46 µM
How it was run: as §3

MKL-1 = assay: as above; settings: MCC and control cell lines, CellTiter-Glo viability, 72 h; series mostly up to 46 µM
How it was run: as §3

MKL-2 = assay: as above; settings: MCC and control cell lines, CellTiter-Glo viability, 72 h; series mostly up to 46 µM
How it was run: as §3

NIH3T3 [5] = assay: as above; settings: MCC and control cell lines, CellTiter-Glo viability, 72 h; at 44.8 µM (top of the series) unless noted
How it was run: as §3

UISO = assay: as above; settings: MCC and control cell lines, CellTiter-Glo viability, 72 h; series mostly up to 46 µM
How it was run: as §3

WaGa = assay: as above; settings: MCC and control cell lines, CellTiter-Glo viability, 72 h; series mostly up to 46 µM
How it was run: as §3

C33A = assay: Primary qHTS to identify gynecologic anti-cancer compounds using libraries of approved drugs and bioactive compounds (AID 1345084); settings: Gynecologic cancer cell panel viability, ATPlite luminescence, 48 h; series mostly up to 57.5 µM; also: nearly all actives have a fitted effect of over 55% in size
How it was run: (§4)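 Cell viability after 48 h drug treatment, ATPlite luminescence readout; five doses.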

CAOV3 = assay: as above; settings: Gynecologic cancer cell panel viability, ATPlite luminescence, 48 h; series mostly up to 57.5 µM
How it was run: as §4

CASKI = assay: as above; settings: Gynecologic cancer cell panel viability, ATPlite luminescence, 48 h; series mostly up to 57.5 µM
How it was run: as §4

W2 = assay: qHTS profiling for inhibitors of Plasmodium falciparum proliferation (AID 504749); also: nearly all actives have a fitted effect of over 60% in size; settings: P. falciparum in erythrocytes, SYBR Green DNA, 72 h; series mostly up to 28.7 µM
How it was run: as §1

HEK293 = assay: Cytotoxic Profiling of Annotated Libraries Using Quantitative High-Throughput Screening (AID 1296008); settings: Five cell lines viability, CellTiter-Glo ATP luminescence, 48-72 h; max response: stronger effect = lower value; also: nearly all actives have a fitted effect of over 60% in size; as to max response: % is scaled to controls: 0 for no effect and ±100 for the full control effect
How it was run: as §2

HACAT [6] = assay: qHTS assay to identify novel small-molecules to repurpose for Merkel cell carcinoma treatment (AID 1296009); settings: MCC and control cell lines, CellTiter-Glo viability, 72 h; at 44.8 µM (top of the series) unless noted; also: nearly all actives have a fitted effect of over 60% in size
How it was run: as §3
Potency is read from the fitted curve at half-maximal effect.

CC(C)=CC1C(C(=O)OCc2cccc(Oc3ccccc3)c2)C1(C)C (stereo not drawn)
inactive: Potency (TAB165) | outcome (CRL-7250 [1]) | max response (HaCat [2]) 2.03% | max response (KB-3-1) 3.42% | outcome (NIH3T3 [3]) | outcome (CRL-7250 [4]) | outcome (HEK293T) | Potency (MCC-13) | Potency (MCC-26) | Potency (MKL-1) | Potency (MKL-2) | outcome (NIH3T3 [5]) | Potency (UISO) | Potency (WaGa) | Potency (C33A) | Potency (CAOV3) | Potency (CASKI)

Oc1cc(Cl)ccc1Oc1ccc(Cl)cc1Cl
39.8 µM (active) and inactive: Potency (CASKI)
44.2 µM (active) and inactive: Potency (MCC-13)
active: Potency (TAB165) 3.55 µM | Potency (W2) 3.38 µM | Potency (CRL-7250 [1]) 39.4 µM | Potency (HEK293) 22.1 µM | Potency (MKL-2) 24.8 µM | Potency (UISO) 44.2 µM | Potency (WaGa) 55.6 µM
inactive: max response (KB-3-1) 3.49% | Potency (MCC-26) | Potency (CAOV3)
28.2 µM (active) and inactive: Potency (C33A)

Oc1ccccc1-c1ccccc1
inactive: Potency (TAB165) | outcome (CRL-7250 [1]) | max response (HaCat [2]) 1.64% | max response (KB-3-1) 2.06% | outcome (NIH3T3 [3]) | outcome (CRL-7250 [4]) | outcome (HEK293T) | Potency (MCC-13) | Potency (MCC-26) | Potency (MKL-1) | Potency (MKL-2) | outcome (NIH3T3 [5]) | Potency (UISO) | Potency (WaGa) | Potency (C33A) | Potency (CAOV3) | Potency (CASKI)

Cc1sc2c(c1C)C(c1ccc(Cl)cc1)=N[C@@H](CC(=O)OC(C)(C)C)c1nnc(C)n1-2
active: Potency (CRL-7250 [1]) 0.372 µM | Potency (HEK293) 0.526 µM | Potency (MKL-1) 5.9 µM | Potency (MKL-2) 0.264 µM | Potency (WaGa) 2.35 µM

CC(O)(CS(=O)(=O)c1ccc(F)cc1)C(=O)Nc1ccc(C#N)c(C(F)(F)F)c1 (stereo not drawn)
active: Potency (MKL-2) 4.18 µM | Potency (WaGa) 8.33 µM
inactive: outcome (CRL-7250 [1]) | outcome (HaCat [2]) | max response (KB-3-1) 4.8% and -10.6% | max response (NIH3T3 [3]) 2.23% | outcome (NIH3T3 [3]) | outcome (CRL-7250 [4]) | outcome (HACAT [6]) | outcome (NIH3T3 [5]) | Potency (C33A) | Potency (CAOV3) | Potency (CASKI)

CC[N+]1(C)CCCC(OC(=O)C(O)(c2ccccc2)c2ccccc2)C1 (stereo not drawn)
inactive: Potency (TAB165) | Potency (W2) | max response (CRL-7250 [1]) 2.5% | max response (HEK293) -9.88% | max response (HaCat [2]) 1.89% | max response (KB-3-1) 3.82% | outcome (NIH3T3 [3]) | Potency (MCC-13) | Potency (MCC-26) | Potency (MKL-1) | Potency (MKL-2) | outcome (NIH3T3 [5]) | Potency (UISO) | Potency (WaGa) | Potency (C33A) | Potency (CAOV3) | Potency (CASKI)

COc1ccc(C(CN(C)C)C2(O)CCCCC2)cc1 (stereo not drawn)
inactive: Potency (TAB165) | max response (CRL-7250 [1]) -3.43% and 1.19% | max response (HaCat [2]) 1.09% and -4.23% | max response (KB-3-1) 2.29% and -2.64% | max response (NIH3T3 [3]) 2.42% | outcome (NIH3T3 [3]) | outcome (HEK293T) | Potency (MCC-13) | Potency (MCC-26) | Potency (MKL-1) | Potency (MKL-2) | outcome (NIH3T3 [5]) | Potency (UISO) | Potency (WaGa) | Potency (C33A) | Potency (CAOV3) | Potency (CASKI)
active: Potency (W2) 1.9 µM

Fc1ccc(C(OCCN2CCN(CCCc3ccccc3)CC2)c2ccc(F)cc2)cc1
active: Potency (TAB165) 4.47 µM | Potency (W2) 4.26 µM | Potency (CRL-7250 [1]) 13.2 µM | Potency (HEK293) 18.7 µM and 21.1 µM | Potency (KB-3-1) 23.1 µM | Potency (MKL-1) 9.44 µM | Potency (MKL-2) 23.5 µM and 4.73 µM | Potency (UISO) 23.7 µM | Potency (WaGa) 8.41 µM
inactive: Potency (MCC-26)

CNC(=O)c1ccc(N2C(=S)N(c3ccc(C#N)c(C(F)(F)F)c3)C(=O)C23CCC3)cc1F
inactive: outcome (CRL-7250 [1]) | outcome (HaCat [2]) | max response (KB-3-1) 0.285% and 2.98% | max response (NIH3T3 [3]) 3.77% and -4.83% | outcome (CRL-7250 [4]) | outcome (HACAT [6]) | outcome (HEK293T) | Potency (MCC-13) | Potency (MCC-26) | Potency (MKL-1) | Potency (MKL-2) | Potency (UISO) | Potency (WaGa) | Potency (C33A) | Potency (CAOV3) | Potency (CASKI)

CN(C)CCc1ccc(O)cc1
inactive: Potency (TAB165) | Potency (W2) | max response (CRL-7250 [1]) -1.07% and -0.797% | max response (HaCat [2]) 3.93% | outcome (HaCat [2]) | max response (KB-3-1) -1.4% and 4.63% | max response (NIH3T3 [3]) -1.51% and -2.46% | outcome (HACAT [6]) | outcome (HEK293T) | Potency (MCC-13) | Potency (MCC-26) | Potency (MKL-1) | Potency (MKL-2) | Potency (UISO) | Potency (WaGa) | Potency (C33A) | Potency (CAOV3) | Potency (CASKI)

CCOP(=S)(OCC)Oc1cc(C)nc(C(C)C)n1
inactive: Potency (TAB165) | Potency (W2) | max response (CRL-7250 [1]) 1.07% | outcome (HEK293) | max response (HaCat [2]) 0.572% | max response (KB-3-1) 7.03% | max response (NIH3T3 [3]) -12% | outcome (HEK293T) | Potency (MCC-13) | Potency (MCC-26) | Potency (MKL-1) | Potency (MKL-2) | Potency (UISO) | Potency (WaGa) | Potency (C33A) | Potency (CAOV3) | Potency (CASKI)

CC(=O)Nc1cc([As](=O)(O)O)ccc1O
inactive: Potency (TAB165) | Potency (W2) | max response (CRL-7250 [1]) -3.67% | max response (HEK293) 2.5% | max response (HaCat [2]) -14.2% | max response (KB-3-1) 5.7% | outcome (NIH3T3 [3]) | Potency (MCC-13) | Potency (MCC-26) | Potency (MKL-1) | Potency (MKL-2) | outcome (NIH3T3 [5]) | Potency (UISO) | Potency (WaGa) | Potency (C33A) | Potency (CAOV3) | Potency (CASKI)
